# Measured values as given in PubChem BioAssay AID1159580 (chemical genetic matrix, 2015).
# The whole screen tested about 5,500 compounds, of which about 2,000 (36%) were called active. Roughly 18% stayed inconclusive and do not appear here. The list shows a part of the results. Unmarked numbers belong to inactive results. No stated cut-off is given here; in the data, active means normalized growth mostly below about 0.91 (no sharp cut-off); inconclusive means no clear call, values can overlap the other calls; inactive means mostly above about 0.92.
# Assay: chemical genetic growth profiling, strain panel (AID 1159580);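 further: tested at 20 µM; growth read once vehicle control cultures reached saturation at 30 °C; 1 = growth at the plate median or of vehicle wells; lower values mean less growth of the strain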
# Conditions: growth OD
compound,measurement,setting,value
COc1ccc2cc3[n+](cc2c1OC)CCc1cc2c(cc1-3)OCO2,normalized growth,"S. cerevisiae deletion strains, locus YJR075W, strain HOC1, active compounds read low",0.394 (active)
same,normalized growth,"S. cerevisiae deletion strains, locus YKL009W, strain mrt4, active compounds read low",0.922
same,normalized growth,"S. cerevisiae deletion strains, locus YKL068W, active compounds read low",1
same,normalized growth,"S. cerevisiae deletion strains, locus YKL085W, strain MDH1 (second series), active compounds read low",0.996
same,normalized growth,"S. cerevisiae deletion strains, locus YKL085W, strain MDH1, active compounds read low",0.996
same,normalized growth,"S. cerevisiae deletion strains, locus YKL160W, strain elf1, active compounds read low",0.985
same,normalized growth,"S. cerevisiae deletion strains, locus YKL190W, strain CNB1, active compounds read low",0.293 (active)
same,normalized growth,"S. cerevisiae deletion strains, locus YKR001C, strain vps1, active compounds read low",0.338 (active)
same,normalized growth,"S. cerevisiae deletion strains, locus YKR026C, strain gcn3, active compounds read low",0.994
same,normalized growth,"S. cerevisiae deletion strains, locus YKR091W, strain srl3, active compounds read low",0.985
same,normalized growth,"S. cerevisiae deletion strains, locus YLL001W, strain dnm1, active compounds read low",0.99
same,normalized growth,"S. cerevisiae deletion strains, locus YLL026W, active compounds read low",1.02
same,normalized growth,"S. cerevisiae deletion strains, locus YLL041C, strain sdh2, active compounds read low",0.989
same,normalized growth,"S. cerevisiae deletion strains, locus YLR027C, strain aat2, active compounds read low",0.972
same,normalized growth,"S. cerevisiae deletion strains, locus YLR039C, strain RIC1, active compounds read low",0.904
same,normalized growth,"S. cerevisiae deletion strains, locus YLR058C, strain SHM2, active compounds read low",0.409 (active)
same,normalized growth,"S. cerevisiae deletion strains, locus YLR102C, strain apc9, active compounds read low",0.702 (active)
same,normalized growth,"S. cerevisiae deletion strains, locus YLR113W, strain HOG1, active compounds read low",0.83 (active)
same,normalized growth,"S. cerevisiae deletion strains, locus YLR221C, strain rsa3, active compounds read low",1
same,normalized growth,"S. cerevisiae deletion strains, locus YLR258W, strain gsy2, active compounds read low",0.99
same,normalized growth,"S. cerevisiae deletion strains, locus YLR262C, strain YPT6 (second series), active compounds read low",1.04
same,normalized growth,"S. cerevisiae deletion strains, locus YLR262C, strain YPT6, active compounds read low",0.82
same,normalized growth,"S. cerevisiae deletion strains, locus YLR268W, strain sec22, active compounds read low",0.409 (active)
same,normalized growth,"S. cerevisiae deletion strains, locus YLR320W, strain mms22, active compounds read low",0.993
same,normalized growth,"S. cerevisiae deletion strains, locus YLR330W, strain CHS5, active compounds read low",0.711 (active)
same,normalized growth,"S. cerevisiae deletion strains, locus YLR342W, strain FKS1 (second series), active compounds read low",0.373 (active)
same,normalized growth,"S. cerevisiae deletion strains, locus YLR342W, strain FKS1, active compounds read low",0.979
same,normalized growth,"S. cerevisiae deletion strains, locus YLR357W, strain rsc2, active compounds read low",0.948
same,normalized growth,"S. cerevisiae deletion strains, locus YLR370C, strain arc18, active compounds read low",0.99
same,normalized growth,"S. cerevisiae deletion strains, locus YLR371W, strain rom2, active compounds read low",0.8 (active)
same,normalized growth,"S. cerevisiae deletion strains, locus YLR384C, strain iki3, active compounds read low",0.975
same,normalized growth,"S. cerevisiae deletion strains, locus YLR418C, strain cdc73, active compounds read low",0.478 (active)
same,normalized growth,"S. cerevisiae deletion strains, locus YML016C, strain PPZ1, active compounds read low",0.413 (active)
same,normalized growth,"S. cerevisiae deletion strains, locus YML032C, strain rad52, active compounds read low",0.459 (active)
same,normalized growth,"S. cerevisiae deletion strains, locus YML120C, strain ndi1, active compounds read low",0.996
same,normalized growth,"S. cerevisiae deletion strains, locus YML124C, strain tub3, active compounds read low",0.652 (active)
same,normalized growth,"S. cerevisiae deletion strains, locus YMR058W, strain fet3, active compounds read low",0.985
same,normalized growth,"S. cerevisiae deletion strains, locus YMR078C, strain ctf18, active compounds read low",0.912
same,normalized growth,"S. cerevisiae deletion strains, locus YMR125W, strain sto1, active compounds read low",0.981
same,normalized growth,"S. cerevisiae deletion strains, locus YMR129W, active compounds read low",0.991
same,normalized growth,"S. cerevisiae deletion strains, locus YMR205C, strain PFK2, active compounds read low",0.967
same,normalized growth,"S. cerevisiae deletion strains, locus YMR223W, strain ubp8, active compounds read low",0.393 (active)
same,normalized growth,"S. cerevisiae deletion strains, locus YMR231W, strain pep5, active compounds read low",0.995
same,normalized growth,"S. cerevisiae deletion strains, locus YMR263W, strain SAP30, active compounds read low",0.55 (active)
same,normalized growth,"S. cerevisiae deletion strains, locus YMR307W, strain GAS1, active compounds read low",0.986
same,normalized growth,"S. cerevisiae deletion strains, locus YNL067W, strain RPL9B, active compounds read low",0.319 (active)
same,normalized growth,"S. cerevisiae deletion strains, locus YNL071W, strain lat1, active compounds read low",0.991
same,normalized growth,"S. cerevisiae deletion strains, locus YNL128W, strain TEP1, active compounds read low",0.518 (active)
same,normalized growth,"S. cerevisiae deletion strains, locus YNL153C, strain GIM3, active compounds read low",0.701 (active)
same,normalized growth,"S. cerevisiae deletion strains, locus YNL183C, strain NPR1, active compounds read low",0.855
same,normalized growth,"S. cerevisiae deletion strains, locus YNL209W, strain ssb2, active compounds read low",0.98
same,normalized growth,"S. cerevisiae deletion strains, locus YNL233W, strain BNI4, active compounds read low",0.593 (active)
same,normalized growth,"S. cerevisiae deletion strains, locus YNL248C, strain rpa49, active compounds read low",0.975
same,normalized growth,"S. cerevisiae deletion strains, locus YNL250W, strain rad50, active compounds read low",0.995
same,normalized growth,"S. cerevisiae deletion strains, locus YNL271C, strain bni1, active compounds read low",0.963
same,normalized growth,"S. cerevisiae deletion strains, locus YNL298W, strain CLA4, active compounds read low",0.971
same,normalized growth,"S. cerevisiae deletion strains, locus YNL307C, strain MCK1, active compounds read low",0.561 (active)
same,normalized growth,"S. cerevisiae deletion strains, locus YNL322C, strain KRE1 (second series), active compounds read low",0.987
same,normalized growth,"S. cerevisiae deletion strains, locus YNL322C, strain KRE1, active compounds read low",0.496 (active)
same,normalized growth,"S. cerevisiae deletion strains, locus YNR049C, strain mso1, active compounds read low",0.998
same,normalized growth,"S. cerevisiae deletion strains, locus YNR052C, strain pop2, active compounds read low",0.671 (active)
same,normalized growth,"S. cerevisiae deletion strains, locus YOL006C, strain TOP1, active compounds read low",0.405 (active)
same,normalized growth,"S. cerevisiae deletion strains, locus YOL012C, strain htz1",2.03 [resistant] (active)
same,normalized growth,"S. cerevisiae deletion strains, locus YOL147C, strain pex11, active compounds read low",0.603 (active)
same,normalized growth,"S. cerevisiae deletion strains, locus YOR001W, strain rrp6, active compounds read low",0.973
same,normalized growth,"S. cerevisiae deletion strains, locus YOR061W, strain CKA2, active compounds read low",0.378 (active)
same,normalized growth,"S. cerevisiae deletion strains, locus YOR069W, strain VPS5, active compounds read low",0.731 (active)
same,normalized growth,"S. cerevisiae deletion strains, locus YOR070C, strain gyp1, active compounds read low",0.984
same,normalized growth,"S. cerevisiae deletion strains, locus YOR080W, strain dia2, active compounds read low",0.992
same,normalized growth,"S. cerevisiae deletion strains, locus YOR083W, strain WHI5, active compounds read low",0.994
same,normalized growth,"S. cerevisiae deletion strains, locus YOR106W, strain vam3, active compounds read low",1.02
same,normalized growth,"S. cerevisiae deletion strains, locus YOR136W, strain idh2, active compounds read low",0.748 (active)
same,normalized growth,"S. cerevisiae deletion strains, locus YOR144C, strain elg1, active compounds read low",0.586 (active)
same,normalized growth,"S. cerevisiae deletion strains, locus YOR184W, strain ser1, active compounds read low",0.333 (active)
same,normalized growth,"S. cerevisiae deletion strains, locus YOR231W, strain MKK1, active compounds read low",0.822 (active)
same,normalized growth,"S. cerevisiae deletion strains, locus YOR265W, strain rbl2, active compounds read low",0.984
same,normalized growth,"S. cerevisiae deletion strains, locus YOR270C, strain vph1, active compounds read low",0.976
same,normalized growth,"S. cerevisiae deletion strains, locus YOR290C, strain snf2, active compounds read low",0.96
same,normalized growth,"S. cerevisiae deletion strains, locus YOR316C, strain cot1, active compounds read low",0.663 (active)
same,normalized growth,"S. cerevisiae deletion strains, locus YPL051W, strain arl3, active compounds read low",0.994
same,normalized growth,"S. cerevisiae deletion strains, locus YPL055C, strain LGE1, active compounds read low",0.525 (active)
same,normalized growth,"S. cerevisiae deletion strains, locus YPL078C, strain atp4, active compounds read low",0.991
same,normalized growth,"S. cerevisiae deletion strains, locus YPL106C, strain sse1, active compounds read low",0.964
same,normalized growth,"S. cerevisiae deletion strains, locus YPL240C, strain hsp82, active compounds read low",1.01
same,normalized growth,"S. cerevisiae deletion strains, locus YPL241C, strain CIN2, active compounds read low",0.558 (active)
same,normalized growth,"S. cerevisiae deletion strains, locus YPL256C, strain CLN2, active compounds read low",0.786 (active)
same,normalized growth,"S. cerevisiae deletion strains, locus YPR119W, strain clb2, active compounds read low",0.804 (active)
same,normalized growth,"S. cerevisiae deletion strains, locus YPR141C, strain kar3, active compounds read low",1.01
same,normalized growth,"S. cerevisiae deletion strains, locus YPR163C, strain tif3, active compounds read low",0.984
same,normalized growth,"S. cerevisiae deletion strains, locus YPR167C, strain met16, active compounds read low",0.622 (active)
same,normalized growth,"S. cerevisiae deletion strains, strain wtn01, active compounds read low",0.305 (active)
same,normalized growth,"S. cerevisiae strains, strain wild type, active compounds read low",0.408 (active)
